# Hits are enriched below; roughly 0.3% of the tested compounds scored in any of these assays.
# hcGAS inh: Primary biochemical luminescence assay for human cyclic GMP-AMP synthase inhibitors; inhibition, % at 12.5 µM; Q8N884; 0.081% of 290,000 active; recombinant h-cGAS, ATP depletion, Kinase-Glo luminescence;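 also: 0% = vehicle reaction and 100% = reaction without DNA for no activity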
# Target sequence (Q8N884 whole entry, looked up): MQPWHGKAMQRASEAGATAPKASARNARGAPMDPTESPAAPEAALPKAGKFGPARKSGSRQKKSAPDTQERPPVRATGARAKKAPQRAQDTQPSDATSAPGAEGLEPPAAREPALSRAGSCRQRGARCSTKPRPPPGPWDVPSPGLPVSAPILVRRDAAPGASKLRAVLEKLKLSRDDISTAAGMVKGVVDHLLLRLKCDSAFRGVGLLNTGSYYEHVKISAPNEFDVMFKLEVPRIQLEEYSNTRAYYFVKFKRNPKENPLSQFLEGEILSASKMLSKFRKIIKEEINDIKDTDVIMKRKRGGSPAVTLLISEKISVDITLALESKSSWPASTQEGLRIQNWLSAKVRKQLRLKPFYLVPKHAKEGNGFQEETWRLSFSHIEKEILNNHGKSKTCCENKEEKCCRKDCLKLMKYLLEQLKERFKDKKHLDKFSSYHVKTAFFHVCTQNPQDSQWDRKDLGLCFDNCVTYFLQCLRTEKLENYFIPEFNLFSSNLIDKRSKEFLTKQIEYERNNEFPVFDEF
# NPYLR7 ag: agonists of mosquito NPYLR7 receptor, primary screen, cell-based, Aedes aegypti, calcium fluorescence, mosquito biting behavior; activation, % at 10 µM; 0.15% of 270,000 active; AID 1259423, 2018; Aedes aegypti neuropeptide Y-like receptor 7 (NPYLR7); HEK293T NPYLR7/Galpha15, GCaMP6s calcium fluorescence; in the data active = activation above about 40%;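 also: 0% = vehicle and 100% = reference agonist at the receptor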
# mcGAS inh: cyclic GMP-AMP synthase inhibitors, mouse, primary biochemical chemiluminescence. Q8C6L5. 0.15% of 160,000 active. recombinant cGAS, Kinase-Glo ATP depletion luminescence. inhibition, % at 12.5 µM;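 also: 0% = negative control wells and 100% = reference inhibitor with no enzyme activity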
# The depositor's hits bear a star; · = no result shown; ! = a repeat was not active. Rule as the data show it, unless noted: active = inhibition above about 40%; inactive = the rest.
SMILES,hcGAS inh,NPYLR7 ag,mcGAS inh
Cc1ccc(OCc2ccc(C(=O)NC3=NCCS3)o2)cc1,-10,10,-8
O=C1NC(=S)SC1=Cc1cc(O)c(O)c(Cl)c1,39,99*,·
CC1(C(=O)NS(=O)(=O)c2ccccc2C(F)(F)F)CCN1C(=O)CC1CCCC1 (centres undefined),4,8,·
CC(C)N1CCc2c(sc(NC(=O)CN3C(=O)CCC3=O)c2-c2nc3ccccc3s2)C1,56*,33,51*
CNC(=O)c1ccc(NC(=O)c2ccc(SC(F)(F)F)cc2)cc1,-5,3,-4
CCn1cc(C(=O)O)c(=O)c2cc(F)c(N3CCNCC3)cc21,-2,-3,-4
CC(=O)N1CC(CO)C2(CCN(C(=O)C3CC=CC3)CC2)C1 (centres undefined),-9,·,-5
COc1ccc(/C=C2\Oc3c4c(cc(C)c3C2=O)OCN(C2CC2)C4)cc1OC,-6,1,-8
Cc1cnc(SCCN2CCOCC2)nc1C1CCCN(C(=O)Cc2c(F)ccc(F)c2F)C1 (centres undefined),-5,16,-9
C=CCNC(=O)c1cncn1-c1cccc(-c2ccccc2C(F)(F)F)c1,-5,-2,-7
Cc1cccc(S(=O)(=O)NC(=O)C2(C)CCN2C(=O)C/C=C/c2ccccc2)c1 (centres undefined),-5,-2,·
CCOC(=O)Cc1cnc(C)[nH]c1=O,-3,4,-2
CNC(=O)c1cnc(/C=C/c2csc(-c3ccsc3)n2)[nH]c1=O,2,67*,·
Cc1nc(-c2ccsc2)sc1C(=O)NCc1ccccc1,-5,0,-7
CCCOC(=NCCCN(C)C)NC(=O)c1ccc(Cl)c(Cl)c1,-4,-3,-4
OC[C@@H](O)C(O[C@@H]1O[C@H](CO)[C@H](O)[C@H](O)[C@H]1O)[C@H](O)[C@@H](O)CO (some centres undefined),-4,·,·
OCCN(CCO)c1nc(N2CCCCC2)c2nc(N(CCO)CCO)nc(N3CCCCC3)c2n1,1,75*!,-3
N#CC1C(=N)SC(=N)C(C#N)C1c1ccc(F)cc1F (centres undefined),18,0,24
CCC(CO)[n+]1c(C)cc(C=C2Sc3ccccc3N2Cc2ccccc2)cc1C (centres undefined),7,150*,·
Nc1c(C(=O)NCc2cccs2)c2nc3ccccc3nc2n1/N=C\c1cccnc1,-6,32,-9
O=C1NC(=S)S/C1=C\C(Br)=C\c1ccccc1,-8,0,52*
CC(C)(C)c1[nH]nc2c1C(c1ccccc1[N+](=O)[O-])C(C#N)C(=N)O2 (centres undefined),-2,-4,-7
Cc1cc(NC(=O)c2cc(=O)c3ccccc3o2)n(-c2nc(C)c(C)c(=O)[nH]2)n1,-11,10,-8
Clc1ccc2c(-n3ccnc3)ccnc2c1,57*,-11,·
CN(C)S(=O)(=O)c1ccc(C(=O)Nc2ccc3c(c2)C(=O)c2ccccc2C3=O)cc1,-2,20,105*
SMILES,hcGAS inh,NPYLR7 ag,mcGAS inh
O=C(CC(c1cccc(O)c1)c1ccccc1Cl)NC1CCC(O)CC1 (centres undefined),-6,16,·
N#CC1C(=N)Oc2cc(N)ccc2C1c1ccc(Cl)cc1Cl (centres undefined),-7,6,·
CCOC(=O)CC(=O)CSC1=C(C#N)C(c2ccccc2F)C(C(=O)OCC)C(=O)N1 (centres undefined),-3,-7,·
O=C(O)c1cc2c(ccc3ccccc32)oc1=O,16,-6,42*
COc1ccc(C(=O)N2CCC3(CC2)CN(C2CCC2)CC3CO)cn1 (centres undefined),48*,·,-5
O=C1CCCC2Nc3ncnc(Cl)c3OC12 (centres undefined),6,77*,·
O=C(NCCN1CCCCC1)c1cc2n(n1)CCN(Cc1cccc(C(F)(F)F)c1)C2=O,7,-6,47*
O=C1c2cccc3c([N+](=O)[O-])ccc(c23)C(=O)N1c1ccc([N+](=O)[O-])cc1,-7,0,-7
O=C1/C(=C/c2cccc(Br)c2)Oc2c1ccc(O)c2CN1CCN(CCO)CC1,6,52*,10
O[C@@H]1CN(Cc2ccc3c(c2)OCO3)CC[C@H]1c1ccc2c(c1)OCO2,-3,2,·
Cc1cc(C)nc(NC2CC(C)(C)NC(C)(C)C2)n1,-8,7,·
Cc1cc(C)c(S(=O)(=O)N(C)c2ccsc2C(=O)N2CCOCC2)c(C)c1,-6,-3,-4
CCOc1ccc(NC(=O)CC(C)O)cc1 (centres undefined),-3,-4,·
CCCCCN(CC(=O)Nc1cc(C(C)(C)C)nn1-c1ccccc1C)C(=O)Nc1ccccc1C(F)(F)F,-9,-2,-7
CCCC1COCCN1C(=O)c1cc2ncc(CCO)cn2n1 (centres undefined),-5,2,-13
C=c1c(C#N)c2[nH]c(N)c(C#N)c(C)c-2/c1=C\c1ccc(O)cc1,11,21,71*
COC(=O)c1cc(N)c(/C=C/c2cccs2)s1,-7,184*,·
CCCNC(=O)N1CCN(c2nc3c(s2)CN(C(=O)CC)CC3)CC1,-6,·,-6
Cc1ccc(NC(=O)CN2CC(=O)Nc3ccccc32)c(Cl)c1,-10,7,·
COc1ccc(/C=C2\Oc3c4c(cc(C)c3C2=O)OCN(Cc2ccncc2)C4)cc1,-3,-3,-6
CN(C)c1ccc(/C=C2/SC(=S)N(CC(=O)O)C2=O)cc1,3,71*,-8
O=[N+]([O-])c1cc([N+](=O)[O-])c2oc(-c3ccccc3)c(Br)c2c1O,82*,-9,91*
CCCC1CCC(C(=O)Nc2nnc(SCC)s2)CC1 (centres undefined),-3,55*,-6
CCOC(=O)C1CSCCN1c1ccc2nnnn2n1 (centres undefined),-11,0,·
CCN(CC)c1ccc(/C=C2\SC(=S)N(CC(=O)O)C2=O)c(O)c1,-18,93*,-9
COc1ccc(-c2cnc(-c3ccc(CNC(=O)c4cc(C)nc(Cl)c4)cc3)[nH]2)cc1,-1,17,-3
COc1ccc2nc(N3CCCCC3)[nH]c2c1,-12,0,·
COc1ccc(-c2nnc(-c3cc4c(ccc5ccccc54)oc3=O)o2)cc1,3,-4,-1

# Bioassay records as filed in PubChem.
